Source: PubChem BioAssay (NCI)
About 79,000 compounds went through this panel and 15% of them were active in at least one assay; those are over-represented in the sample as a whole. Calls of active or inactive are those of the source. Cut-off read from the data, not from the text of the source: active = growth inhibition above about 70%; inactive = the rest.

Key:
[1] = NCI Yeast Anticancer Drug Screen. Data for the rad50 strain (AID 155);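 note: 0% = growth of vehicle-only cultures of the same strain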; settings: S. cerevisiae rad50 strain growth inhibition, active compounds read high
Procedure, shortened: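 Growth of the mutant yeast was measured after compound exposure and referenced to vehicle-treated cultures.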

[2] = NCI Yeast Anticancer Drug Screen. Data for the mec2-1 strain (AID 157); settings: S. cerevisiae mec2-1 strain, active compounds read high
Procedure, shortened: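 Compounds were applied to mec2-1 yeast cells. Their growth was then compared with that of vehicle-treated cultures to give growth inhibition.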

[3] = NCI Yeast Anticancer Drug Screen. Data for the sgs1 mgt1 strain (AID 161);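 note: 0% = growth of cultures given vehicle only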; settings: S. cerevisiae sgs1 mgt1 strain, active compounds read high
Procedure, shortened: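 Yeast cells carrying a defined DNA-repair defect were exposed to test compounds. Growth inhibition was measured relative to vehicle-treated controls.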

[4] = NCI Yeast Anticancer Drug Screen. Data for the cln2 rad14 strain (AID 165);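 note: 0% = growth equal to vehicle treated cultures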; settings: S. cerevisiae cln2 rad14 strain, active compounds read high
Procedure, shortened: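 Strain: cln2 rad14 yeast, altered in cell cycle control and DNA damage repair. Read-out: growth inhibition vs vehicle.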

[5] = NCI Yeast Anticancer Drug Screen. Data for the bub3 strain (AID 167); settings: S. cerevisiae bub3 mutant strain, active compounds read high
Procedure, shortened: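 Whole-cell yeast assay. The mutant strain was incubated with compounds, and growth inhibition was determined by comparison with vehicle-treated cells.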

[6] = NCI Yeast Anticancer Drug Screen. Data for the mlh1 rad18 strain (AID 175); settings: S. cerevisiae mlh1 rad18 strain growth inhibition, active compounds read high
Procedure, shortened: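 A repair-deficient yeast strain is exposed to test compound, and growth is scored relative to vehicle-treated controls.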

[7] = at 5.0 µM (retest, dose inferred, filed as 0.5)
[8] = at 50.0 µM (retest, dose inferred, filed as 5.0)

SMILES | growth inhibition [1, 7] | growth inhibition [1, 8] | growth inhibition ([1]; at 50.0 µM) | growth inhibition [2, 7] | growth inhibition [2, 8] | growth inhibition ([2]; at 50.0 µM) | growth inhibition [3, 7] | growth inhibition [3, 8] | growth inhibition ([3]; at 50.0 µM) | growth inhibition [4, 7] | growth inhibition [4, 8] | growth inhibition ([4]; at 50.0 µM) | growth inhibition [5, 7] | growth inhibition [5, 8] | growth inhibition ([5]; at 50.0 µM) | growth inhibition [6, 7] | growth inhibition [6, 8] | growth inhibition ([6]; at 50.0 µM)
[I][Hg][CH2]C1COCC([CH2][Hg][I])O1 (configuration not stated) | 0% (inactive) | 5% (inactive) | 98.7% (active) | 4% (inactive) | 6% (inactive) | 99.5% (active) | 0% (inactive) | 9% (inactive) | 99.2% (active) | -1% (inactive) | 7% (inactive) | 98.2% (active) | 5% (inactive) | -8% (inactive) | 99.5% (active) | 0% (inactive) | 7% (inactive) | 99.2% (active)
Cc1cc(N(CCCl)CCCl)ccc1C=Nc1ccc(-c2csc(COc3ccccc3)n2)c(Cl)c1 | 4% (inactive) | 93% (active) | 94% (active) | -13% (inactive) | 90% (active) | 95.6% (active) | 23% (inactive) | 95% (active) | 95% (active) | -10% (inactive) | 94% (active) | 89.1% (active) | 6% (inactive) | 91% (active) | 90.3% (active) | 52% (inactive) | 94% (active) | 94.5% (active)
COC1=C(C)C(=O)c2c(c(COC(N)=O)c3n2CC2C3N2C)C1=O (configuration not stated) | 37% (inactive) | 65% (inactive) | 93% (active) | 2% (inactive) | 52% (inactive) | 95.3% (active) | 30% (inactive) | 74% (active) | 73.8% (active) | -8% (inactive) | 72% (active) | 87.1% (active) | 8% (inactive) | 27% (inactive) | 78.1% (active) | 13% (inactive) | 93% (active) | 96% (active)
CC(Cc1ccccc1)N(C)Cc1ccc(-c2ccc(Cl)cc2)o1 (configuration not stated) | 56% (inactive) | 100% (active) | 99% (active) | 11% (inactive) | 100% (active) | 99.7% (active) | 49% (inactive) | 100% (active) | 33.9% (inactive) | 38% (inactive) | 100% (active) | 99.3% (active) | 42% (inactive) | 100% (active) | 99.2% (active) | 41% (inactive) | 100% (active) | 99.5% (active)
Nc1cc(Cl)ccc1C(=O)c1ccccc1Cl | -1% (inactive) | 98% (active) | 98.8% (active) | -4% (inactive) | 99% (active) | 99% (active) | 2% (inactive) | 98% (active) | 98.8% (active) | -6% (inactive) | 98% (active) | 96.8% (active) | -9% (inactive) | 98% (active) | 98% (active) | -4% (inactive) | 99% (active) | 98.2% (active)
CC12CCC(O)CC1=CCC1C2CCC2(C)C(NC(=O)C3CCCN3C(=O)CN(CCCl)CCCl)CCC12 (configuration not stated) | -5% (inactive) | 56% (inactive) | 79% (active) | -4% (inactive) | 46% (inactive) | 72.5% (active) | 1% (inactive) | 80% (active) | 91.5% (active) | -5% (inactive) | 34% (inactive) | 63.2% (inactive) | -6% (inactive) | 38% (inactive) | 64.8% (inactive) | 12% (inactive) | 76% (active) | 86.8% (active)
ClCCN(CCCl)c1ccc(C2N(Cc3ccc(N(CCCl)CCCl)cc3Cl)CCCN2Cc2ccc(N(CCCl)CCCl)cc2Cl)cc1 | 2% (inactive) | 99% (active) | 96.2% (active) | -3% (inactive) | 99% (active) | 98.8% (active) | -1% (inactive) | 99% (active) | 97.5% (active) | -7% (inactive) | 99% (active) | 22.1% (inactive) | 1% (inactive) | 99% (active) | 37% (inactive) | 9% (inactive) | 99% (active) | 98.2% (active)
CN(Cc1ccccc1)CC(O)c1ccc(Cl)cc1 (configuration not stated) | -4% (inactive) | 38% (inactive) | 57.5% (inactive) | -1% (inactive) | 23% (inactive) | 0.75% (inactive) | 2% (inactive) | 44% (inactive) | 58.6% (inactive) | 3% (inactive) | 25% (inactive) | 48.5% (inactive) | 2% (inactive) | 41% (inactive) | 60.5% (inactive) | 4% (inactive) | 34% (inactive) | 34.5% (inactive)
CN(C)c1ccc(/C=C/c2cc[n+]3ccsc3n2)cc1 | -3% (inactive) | 69% (inactive) | 90.8% (active) | 24% (inactive) | 94% (active) | 88% (active) | -10% (inactive) | 93% (active) | 92.2% (active) | -5% (inactive) | 63% (inactive) | 72% (active) | 8% (inactive) | 90% (active) | 96.2% (active) | 2% (inactive) | 85% (active) | 97.2% (active)
